According to PubChem BioAssay (NCATS):
Results filed as inconclusive are left out. Values without a mark were called inactive. Calls of active or inactive are those of the source. The call rests on the fitted dose curve; in most records, active means well fitted inhibition curve with a large enough effect; inconclusive means small, poorly fitted or top-dose-only effect; inactive means no such curve, though single readings can be large or run the other way.

Assay: qHTS to identify inhibitors of the type 1 interferon - major histocompatibility complex class I in skeletal muscle: primary screen against the NCATS Mechanism Interrogation Plate v5.0 (MIPE) Libary (AID 1347411); further: nearly all actives have a fitted effect of over 65% in size;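 on activity change, negative = inhibition: plate controls were vehicle for no effect and reference inhibitor for full effect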
Details: iHSKM cells + IFN-b, HiBiT-tagged MHC-I luminescence, 24 h; series mostly up to 45.8 µM; activity change, negative = inhibition: at the top concentration
Summary of the method: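 Seed engineered human myoblasts (HLA-B HiBit) in medium without dexamethasone containing 4 ng/ml IFN-beta; after 1 hr add compound titrations (top 46 uM final). Incubate 24 hrs at 37 C, lyse 10 min with HiBiT reagent, read luminescence.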
Potency means the concentration at half of the fitted maximal effect.

Compound	Potency	activity change, negative = inhibition [%]
CCCCCN=C(N)N/N=C/c1c[nH]c2ccc(OC)cc12	6.58 µM (active)	
C#C[C@]1(O)CC[C@H]2[C@@H]3[C@H](C)CC4=C(CCC(=O)C4)[C@H]3CC[C@@]21C		5.06
CC(=O)O[C@H]1C[C@@H]2CC[C@@H]3[C@H](CC[C@@]4(C)[C@H]3C[C@H]([N+]3(C)CCCCC3)[C@@H]4OC(C)=O)[C@@]2(C)C[C@@H]1N1CCCCC1		-3.97
O=c1[nH]c(=O)n([C@H]2C[C@H](O)[C@@H](CO)O2)cc1F		6.9
Clc1cccc(C(c2ccc3nc[nH]c3c2)n2ccnc2)c1 (configuration not stated)		-12.6
Nc1nc(Cl)nc2c1ncn2[C@@H]1O[C@H](CO)[C@@H](O)[C@@H]1F		-11.5
CC(=O)O[C@]1(C(C)=O)CC[C@H]2[C@@H]3C=C(C)C4=CC(=O)CC[C@]4(C)[C@H]3CC[C@@]21C		-25
